{
  "source": "paper PMC8384837",
  "about": "“Expanding the binding specificity for RNA recognition by a PUF domain”",
  "experiment_in_all_cases": "yeast three-hybrid, YBZ-1, SC-Leu-His + 0.5 mM 3-AT, 4 days",
  "details_in_all_cases": "tags: N-Gal4 AD-HA kept; label: inside an RPR1-promoter hybrid RNA with tandem MS2 sites; ssRNA",
  "key": {"PUM1 PUF domain R6-SWQ": {"biological_target": "T1, PUM1 PUF domain R6-SWQ (Homo sapiens, UniProt Q14671 828-1176, N1043S;Y1044W)", "T1 sequence": "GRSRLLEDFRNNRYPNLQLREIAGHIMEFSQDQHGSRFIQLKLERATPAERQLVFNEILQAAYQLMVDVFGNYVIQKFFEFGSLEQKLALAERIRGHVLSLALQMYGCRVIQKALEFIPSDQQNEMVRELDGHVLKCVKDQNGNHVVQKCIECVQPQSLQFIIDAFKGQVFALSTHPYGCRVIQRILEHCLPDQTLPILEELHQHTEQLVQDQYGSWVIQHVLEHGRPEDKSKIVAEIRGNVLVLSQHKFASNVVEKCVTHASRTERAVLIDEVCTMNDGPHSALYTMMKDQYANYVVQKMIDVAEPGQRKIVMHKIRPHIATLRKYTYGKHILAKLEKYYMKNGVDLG", "summary_of_the_method": "(§1)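 Repeat regions from input (SC-Leu) and selection (SC-Leu-His + 0.5 mM 3-AT) plates were PCR-amplified and Illumina-sequenced after four days of growth. The cells were strain YBZ-1 with a LexA–MS2 coat fusion and a HIS3 reporter, co-expressing Pumilio-1 PUF domain libraries and matching RNA elements from a centromeric plasmid. The interaction score is the log change in variant frequency from input to selection, taken in log2 with a pseudocount of 1 for absent variants.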"}, "PUM1 PUF domain R4-PHQ": {"biological_target": "PUM1 PUF domain R4-PHQ (Homo sapiens, UniProt Q14671 828-1176, N971P)", "summary_of_the_method": "as §1"}, "PUM1 PUF domain R4-WGW": {"biological_target": "PUM1 PUF domain R4-WGW (Homo sapiens, UniProt Q14671 828-1176, N971W;H972G;Q975W)", "summary_of_the_method": "as §1"}, "PUM1 PUF domain R7-CCR": {"biological_target": "PUM1 PUF domain R7-CCR (Homo sapiens, UniProt Q14671 828-1176, S1079C;N1080C;E1083R)", "summary_of_the_method": "as §1"}, "PUM1 PUF domain R3-TRP": {"biological_target": "PUM1 PUF domain R3-TRP (Homo sapiens, UniProt Q14671 828-1176, C935T;Q939P)", "summary_of_the_method": "as §1"}, "PUM1 PUF domain R5-LHR": {"biological_target": "PUM1 PUF domain R5-LHR (Homo sapiens, UniProt Q14671 828-1176, C1007L;R1008H;Q1011R)", "summary_of_the_method": "as §1"}, "PUM1 PUF domain R3-FWR": {"biological_target": "PUM1 PUF domain R3-FWR (Homo sapiens, UniProt Q14671 828-1176, C935F;R936W;Q939R)", "summary_of_the_method": "as §1"}, "PUM1 PUF domain R8-TRR": {"biological_target": "PUM1 PUF domain R8-TRR (Homo sapiens, UniProt Q14671 828-1176, N1122T;Y1123R;Q1126R)", "summary_of_the_method": "as §1"}, "PUM1 PUF domain R3-GFD": {"biological_target": "PUM1 PUF domain R3-GFD (Homo sapiens, UniProt Q14671 828-1176, C935G;R936F;Q939D)", "summary_of_the_method": "as §1"}, "PUM1 PUF domain R1-KKT": {"biological_target": "PUM1 PUF domain R1-KKT (Homo sapiens, UniProt Q14671 828-1176, S863K;R864K;Q867T)", "summary_of_the_method": "as §1"}},
  "data": [
    {"sequence": "GGCUAGAACUAGUGGAUCCCCCGGCGCCCGGCGGCUCGAGCCCGGGUAAGUGGAAAUAGUCUGCAUGCCGCCGGGCGCCAUGCCUGCAGGUCGACUCUAGAAAACAUG", "values": [
      {"measurement": "binding signal", "setting": "PUM1 PUF domain R6-SWQ", "result": "3.61 log2 enrichment (interaction score)"}
    ]},
    {"sequence": "GGCUAGAACUAGUGGAUCCCCCGGCGCCCGGCGGCUCGAGCCCGGGUAAGUGUAUAUAGUCUGCAUGCCGCCGGGCGCCAUGCCUGCAGGUCGACUCUAGAAAACAUG", "values": [
      {"measurement": "binding signal", "setting": "PUM1 PUF domain R4-PHQ", "result": "7.3 log2 enrichment (interaction score)"},
      {"measurement": "binding signal", "setting": "PUM1 PUF domain R4-WGW", "result": "3.62 log2 enrichment (interaction score)"}
    ]},
    {"sequence": "GGCUAGAACUAGUGGAUCCCCCGGCGCCCGGCGGCUCGAGCCCGGGUAAGUGAAAAUAGUCUGCAUGCCGCCGGGCGCCAUGCCUGCAGGUCGACUCUAGAAAACAUG", "values": [
      {"measurement": "binding signal", "setting": "PUM1 PUF domain R6-SWQ", "result": "2.27 log2 enrichment (interaction score)"}
    ]},
    {"sequence": "GGCUAGAACUAGUGGAUCCCCCGGCGCCCGGCGGCUCGAGCCCGGGUAAGUCUAAAUAGUCUGCAUGCCGCCGGGCGCCAUGCCUGCAGGUCGACUCUAGAAAACAUG", "values": [
      {"measurement": "binding signal", "setting": "PUM1 PUF domain R7-CCR", "result": "3.07 log2 enrichment (interaction score)"}
    ]},
    {"sequence": "GGCUAGAACUAGUGGAUCCCCCGGCGCCCGGCGGCUCGAGCCCGGGUAAGUGUAAAUAGUCUGCAUGCCGCCGGGCGCCAUGCCUGCAGGUCGACUCUAGAAAACAUG", "values": [
      {"measurement": "binding signal", "setting": "PUM1 PUF domain R3-TRP", "result": "4.51 log2 enrichment (interaction score)"},
      {"measurement": "binding signal", "setting": "PUM1 PUF domain R4-WGW", "result": "3.2 log2 enrichment (interaction score)"},
      {"measurement": "binding signal", "setting": "PUM1 PUF domain R5-LHR", "result": "3.11 log2 enrichment (interaction score)"},
      {"measurement": "binding signal", "setting": "PUM1 PUF domain R3-FWR", "result": "0.88 log2 enrichment (interaction score)"},
      {"measurement": "binding signal", "setting": "PUM1 PUF domain R8-TRR", "result": "1.14 log2 enrichment (interaction score)"},
      {"measurement": "binding signal", "setting": "PUM1 PUF domain R3-GFD", "result": "5.65 log2 enrichment (interaction score)"}
    ]},
    {"sequence": "GGCUAGAACUAGUGGAUCCCCCGGCGCCCGGCGGCUCGAGCCCGGGUAAGUGUAAAUCGUCUGCAUGCCGCCGGGCGCCAUGCCUGCAGGUCGACUCUAGAAAACAUG", "values": [
      {"measurement": "binding signal", "setting": "PUM1 PUF domain R1-KKT", "result": "3.84 log2 enrichment (interaction score)"}
    ]},
    {"sequence": "GGCUAGAACUAGUGGAUCCCCCGGCGCCCGGCGGCUCGAGCCCGGGUAAGUGUAAUUAGUCUGCAUGCCGCCGGGCGCCAUGCCUGCAGGUCGACUCUAGAAAACAUG", "values": [
      {"measurement": "binding signal", "setting": "PUM1 PUF domain R3-TRP", "result": "1.29 log2 enrichment (interaction score)"},
      {"measurement": "binding signal", "setting": "PUM1 PUF domain R3-FWR", "result": "2.94 log2 enrichment (interaction score)"}
    ]},
    {"sequence": "GGCUAGAACUAGUGGAUCCCCCGGCGCCCGGCGGCUCGAGCCCGGGUAAGUGUACAUAGUCUGCAUGCCGCCGGGCGCCAUGCCUGCAGGUCGACUCUAGAAAACAUG", "values": [
      {"measurement": "binding signal", "setting": "PUM1 PUF domain R4-PHQ", "result": "2.14 log2 enrichment (interaction score)"},
      {"measurement": "binding signal", "setting": "PUM1 PUF domain R4-WGW", "result": "2 log2 enrichment (interaction score)"}
    ]},
    {"sequence": "GGCUAGAACUAGUGGAUCCCCCGGCGCCCGGCGGCUCGAGCCCGGGUAAGCGUAAAUAGUCUGCAUGCCGCCGGGCGCCAUGCCUGCAGGUCGACUCUAGAAAACAUG", "values": [
      {"measurement": "binding signal", "setting": "PUM1 PUF domain R8-TRR", "result": "2.73 log2 enrichment (interaction score)"}
    ]}
  ]
}
